Where “and” joins values, the source holds several entries; their conditions need not be identical. Equal entries are not always repeated. Hit rate of the full screen: of about 5,500 compounds, about 2,000 (36%) were called active. Roughly 18% stayed inconclusive and do not appear here. No stated cut-off is given here; in the data, active means normalized growth mostly below about 0.91 (no sharp cut-off); inconclusive means no clear call, values can overlap the other calls; inactive means mostly above about 0.92. Some of the results follow.
Assay: chemical genetic growth profiling, strain panel (AID 1159580);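 further: tested at 20 µM; growth read once vehicle control cultures reached saturation at 30 °C; 1 = growth at the plate median or of vehicle wells; lower values mean less growth of the strain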
Settings: S. cerevisiae deletion strains, growth OD

Measured: normalized growth

C=C(C)[C@H]1Cc2c(ccc3c2O[C@@H]2COc4cc(OC)c(OC)cc4[C@@H]2C3=O)O1
active: locus YBR009C, strain hhf1, hits give low values 0.892 | locus YER110C, hits give low values 1.11 [resistant] | locus YJL164C, strain tpk1, hits give low values 0.917 | locus YLR262C, strain YPT6 (second series), hits give low values 0.83 | locus YNL071W, strain lat1, hits give low values 0.894
inactive: locus YAL013W, strain DEP1, hits give low values 1.01 | locus YAL021C, strain ccr4, hits give low values 0.993 | locus YAL026C, strain drs2, hits give low values 0.962 | locus YAL030W, strain snc1, hits give low values 0.982 | locus YBL061C, strain skt5, hits give low values 0.994 | locus YBR021W, strain FUR4, hits give low values 0.975 | locus YBR023C, strain chs3, hits give low values 0.962 | locus YBR171W, strain sec66, hits give low values 0.979 | locus YBR229C, strain ROT2, hits give low values 1.01 | locus YBR231C, strain swc5, hits give low values 1 | locus YBR279W, strain paf1, hits give low values 1.06 | locus YCL011C, strain gbp2, hits give low values 0.936 | locus YCL016C, strain dcc1, hits give low values 0.926 | locus YCL029C, strain bik1, hits give low values 1.03 | locus YCL061C, strain MRC1, hits give low values 1 | locus YCL069W, strain vba3, hits give low values 0.997 | locus YCR088W, strain abp1, hits give low values 1.03 | locus YDL005C, strain med2, hits give low values 0.99 | locus YDL035C, strain GPR1, hits give low values 0.956 | locus YDL040C, strain nat1, hits give low values 0.986 | locus YDL074C, strain BRE1, hits give low values 0.926 | locus YDL101C, strain DUN1, hits give low values 0.992 | locus YDL185W, strain tfp1, hits give low values 1.02 | locus YDL192W, strain arf1, hits give low values 1.02 | locus YDR001C, strain nth1, hits give low values 1.01 | locus YDR069C, strain doa4, hits give low values 0.991 | locus YDR101C, strain arx1, hits give low values 1 | locus YDR137W, strain rgp1, hits give low values 0.853 | locus YDR159W, strain sac3, hits give low values 0.984 | locus YDR162C, strain NBP2, hits give low values 0.966 | locus YDR195W, strain ref2 1.13 | locus YDR297W, strain sur2, hits give low values 0.966 | locus YDR318W, strain mcm21, hits give low values 1 | locus YDR334W, strain swr1, hits give low values 1.04 | locus YDR335W, strain msn5, hits give low values 1 | locus YDR388W, hits give low values 1.01 | locus YDR392W, strain spt3, hits give low values 0.762 | locus YDR502C, strain sam2, hits give low values 1 | locus YEL003W, strain gim4, hits give low values 0.981 | locus YEL037C, strain rad23, hits give low values 1.02 | locus YEL061C, strain CIN8 (second series), hits give low values 1.03 | locus YEL061C, strain CIN8, hits give low values 1 | locus YER015W, strain faa2, hits give low values 0.982 | locus YER016W, strain bim1, hits give low values 0.986 | locus YER111C, strain swi4, hits give low values 1.02 | locus YER155C, strain BEM2 (second series), hits give low values 1.07 | locus YER155C, strain BEM2, hits give low values 1 | locus YER167W, strain BCK2, hits give low values 0.966 | locus YFR010W, strain ubp6, hits give low values 1.01 | locus YGL078C, strain dbp3, hits give low values 1.01 | locus YGL086W, strain mad1, hits give low values 0.993 | locus YGL167C, strain pmr1, hits give low values 0.97 | locus YGL173C, strain kem1, hits give low values 0.98 | locus YGL227W, strain vid30, hits give low values 1.01 | locus YGL240W, strain doc1, hits give low values 0.999 | locus YGL248W, strain PDE1, hits give low values 0.993 | locus YGL253W, strain hxk2, hits give low values 0.964 | locus YGR135W, strain pre9, hits give low values 0.996 | locus YGR229C, strain SMI1, hits give low values 0.924 | locus YGR252W, strain gcn5, hits give low values 0.914 | locus YHR013C, strain ard1, hits give low values 1 | locus YHR027C, strain rpn1, hits give low values 0.975 | locus YHR030C, strain SLT2, hits give low values 1.01 and 0.915 | locus YHR079C, strain IRE1 (second series), hits give low values 1.02 | locus YHR079C, strain IRE1, hits give low values 0.95 | locus YHR094C, strain hxt1, hits give low values 1.02 | locus YHR129C, strain ARP1, hits give low values 1.01 | locus YHR142W, strain chs7, hits give low values 0.972 | locus YHR200W, strain rpn10, hits give low values 0.996 | locus YIL066C, strain RNR3, hits give low values 0.968 | locus YIL073C, strain SPO22, hits give low values 1.04 | locus YIL125W, strain kgd1, hits give low values 1.01 | locus YIR030C, strain dcg1, hits give low values 1.02 | locus YJL092W, strain hpr5, hits give low values 1.01 | locus YJL095W, strain BCK1 (second series), hits give low values 0.967 | locus YJL095W, strain BCK1, hits give low values 0.958 and 0.936 | locus YJL115W, strain asf1, hits give low values 1.02 | locus YJL129C, strain trk1, hits give low values 0.901 | locus YJL134W, strain LCB3, hits give low values 1.01 | locus YJL154C, strain vps35, hits give low values 1 | locus YJL166W, strain qcr8, hits give low values 0.932 | locus YJL168C, strain set2, hits give low values 1.04 | locus YJL187C, strain SWE1 (second series), hits give low values 0.982 | locus YJL187C, strain SWE1, hits give low values 0.993 | locus YJR043C, strain POL32, hits give low values 0.973 | locus YJR066W, strain TOR1, hits give low values 0.851 | locus YJR075W, strain HOC1, hits give low values 0.983 | locus YKL009W, strain mrt4, hits give low values 1.03 | locus YKL068W, hits give low values 1 | locus YKL085W, strain MDH1 (second series), hits give low values 1 | locus YKL085W, strain MDH1, hits give low values 1 | locus YKL160W, strain elf1, hits give low values 0.95 | locus YKL190W, strain CNB1, hits give low values 1 | locus YKR001C, strain vps1, hits give low values 0.947 | locus YKR026C, strain gcn3, hits give low values 1 | locus YKR091W, strain srl3, hits give low values 0.991 | locus YLL001W, strain dnm1, hits give low values 0.983 | locus YLL026W, hits give low values 0.976 | locus YLL041C, strain sdh2, hits give low values 0.99 | locus YLR027C, strain aat2, hits give low values 0.978 | locus YLR039C, strain RIC1, hits give low values 0.936 | locus YLR058C, strain SHM2, hits give low values 1.01 | locus YLR102C, strain apc9, hits give low values 1.02 | locus YLR113W, strain HOG1, hits give low values 0.968 | locus YLR221C, strain rsa3, hits give low values 0.921 | locus YLR258W, strain gsy2, hits give low values 0.958 | locus YLR262C, strain YPT6, hits give low values 0.99 | locus YLR268W, strain sec22, hits give low values 0.978 | locus YLR320W, strain mms22, hits give low values 0.891 | locus YLR330W, strain CHS5, hits give low values 1.02 | locus YLR342W, strain FKS1 (second series), hits give low values 1.02 | locus YLR342W, strain FKS1, hits give low values 1.01 | locus YLR357W, strain rsc2, hits give low values 1.09 | locus YLR370C, strain arc18, hits give low values 0.975 | locus YLR371W, strain rom2, hits give low values 1.02 | locus YLR384C, strain iki3, hits give low values 1.03 | locus YLR418C, strain cdc73, hits give low values 0.917 | locus YML016C, strain PPZ1, hits give low values 1.01 | locus YML032C, strain rad52, hits give low values 1.01 | locus YML120C, strain ndi1, hits give low values 0.95 | locus YML124C, strain tub3, hits give low values 1.01 | locus YMR058W, strain fet3, hits give low values 0.994 | locus YMR078C, strain ctf18, hits give low values 1.01 | locus YMR125W, strain sto1, hits give low values 1.05 | locus YMR129W, hits give low values 1 | locus YMR205C, strain PFK2, hits give low values 0.929 | locus YMR223W, strain ubp8, hits give low values 1 | locus YMR231W, strain pep5, hits give low values 0.983 | locus YMR307W, strain GAS1, hits give low values 1 | locus YNL067W, strain RPL9B, hits give low values 0.987 | locus YNL128W, strain TEP1, hits give low values 0.995 | locus YNL183C, strain NPR1, hits give low values 0.886 | locus YNL209W, strain ssb2, hits give low values 0.979 | locus YNL233W, strain BNI4, hits give low values 0.976 | locus YNL248C, strain rpa49, hits give low values 1.06 | locus YNL250W, strain rad50, hits give low values 1.02 | locus YNL271C, strain bni1, hits give low values 1.02 | locus YNL298W, strain CLA4, hits give low values 1.01 | locus YNL307C, strain MCK1, hits give low values 0.962 | locus YNL322C, strain KRE1 (second series), hits give low values 0.991 | locus YNL322C, strain KRE1, hits give low values 1 | locus YNR049C, strain mso1, hits give low values 1.01 | locus YNR052C, strain pop2, hits give low values 1.01 | locus YOL006C, strain TOP1, hits give low values 0.944 | locus YOL012C, strain htz1 0.818 | locus YOL147C, strain pex11, hits give low values 1.03 | locus YOR001W, strain rrp6, hits give low values 0.967 | locus YOR061W, strain CKA2, hits give low values 1 | locus YOR069W, strain VPS5, hits give low values 1 | locus YOR070C, strain gyp1, hits give low values 0.961 | locus YOR080W, strain dia2, hits give low values 0.994 | locus YOR083W, strain WHI5, hits give low values 0.969 | locus YOR106W, strain vam3, hits give low values 0.974 | locus YOR136W, strain idh2, hits give low values 1.01 | locus YOR144C, strain elg1, hits give low values 1 | locus YOR184W, strain ser1, hits give low values 0.952 | locus YOR231W, strain MKK1, hits give low values 0.94 | locus YOR265W, strain rbl2, hits give low values 0.973 | locus YOR270C, strain vph1, hits give low values 0.853 | locus YOR290C, strain snf2, hits give low values 0.985 | locus YOR316C, strain cot1, hits give low values 1.01 | locus YPL051W, strain arl3, hits give low values 0.963 | locus YPL055C, strain LGE1, hits give low values 0.942 | locus YPL078C, strain atp4, hits give low values 1.03 | locus YPL106C, strain sse1, hits give low values 0.977 | locus YPL240C, strain hsp82, hits give low values 0.975 | locus YPL241C, strain CIN2, hits give low values 1.01 | locus YPL256C, strain CLN2, hits give low values 0.942 | locus YPR119W, strain clb2, hits give low values 1.01 | locus YPR141C, strain kar3, hits give low values 1.04 | locus YPR163C, strain tif3, hits give low values 0.933 | locus YPR167C, strain met16, hits give low values 1 | strain wtn01, hits give low values 1.03
